# PubChem BioAssay AID652054 (National Center for Advancing Translational Sciences (NCATS), 2013)
# About 9,100 (2.5%) of roughly 360,000 compounds were called active. Another 4% or so got no clear call; they are omitted. No stated cut-off is given here; in the data, active means max response below about -50%; inconclusive means no clear call, values can overlap the other calls; inactive means above that. Only a selection was taken, and actives are over-represented in it overall.
# Target: D(3) dopamine receptor (Homo sapiens) (UniProt P35462)
# Sequence (P35462 whole entry, looked up): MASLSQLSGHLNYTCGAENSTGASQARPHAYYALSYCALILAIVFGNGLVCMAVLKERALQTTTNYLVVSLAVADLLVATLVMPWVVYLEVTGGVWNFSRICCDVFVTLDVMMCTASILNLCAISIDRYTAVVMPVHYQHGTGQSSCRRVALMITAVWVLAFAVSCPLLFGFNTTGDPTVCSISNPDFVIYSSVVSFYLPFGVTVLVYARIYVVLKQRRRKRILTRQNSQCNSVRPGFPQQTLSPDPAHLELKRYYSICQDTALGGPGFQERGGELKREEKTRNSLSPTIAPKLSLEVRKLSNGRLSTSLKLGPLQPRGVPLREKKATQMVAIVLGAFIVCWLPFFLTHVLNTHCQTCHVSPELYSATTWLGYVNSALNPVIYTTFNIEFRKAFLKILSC
# Experiment: qHTS of D3 Dopamine Receptor Antagonist: qHTS
# Conditions: D3R cells, DiscoveRx beta-arrestin luminescence, antagonist mode; active compounds read low
# Outline: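 Cells expressing the human receptor were seeded at 1500 cells/well, incubated overnight at 37 degrees C in 5% CO2, then exposed to library compounds with dopamine controls for 90 minutes at 37 degrees C before luminescent detection.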
# On the % scale 0 is the no-effect control and ±100 the full control effect.
row,SMILES,"max response, negative = inhibition"
1,CCCCCn1nnnc1C1c2ccccc2C(=O)N1Cc1ccco1 (stereo not given),-21.5% (inactive)
2,CCc1nc2c(OCCc3cccc(OC)c3)cccn2c1N(C)C(=O)c1ccc(C)cc1,-6.67% (inactive)
3,Cc1cc2c(cc1C)N1C(=O)c3cc4ccccc4cc3NC(=O)C1C(=O)N2 (stereo not given),0% (inactive)
4,COc1ccc(NC(=O)C/C(C)=N/NC(=O)c2cnccn2)cc1Cl,3.87% (inactive)
5,COc1ccc(S(=O)(=O)N2CCC(C(=O)NCCC(=O)Nc3ccccc3OC)CC2)cc1,23.8% (inactive)
6,Cc1ccccc1-c1ccc2c(c1)O[C@@H](CN(C)Cc1ccc(C(=O)O)cc1)[C@@H](C)CN([C@H](C)CO)S2(=O)=O,17.1% (inactive)
7,O=C(Nc1cccc(C(=O)O)c1)/C(=C\c1ccccc1)NC(=O)c1ccc(Br)o1,-22% (inactive)
8,CCC(C(=O)NCc1ccccc1)n1c(Cc2cc(F)cc(F)c2)nc2ccccc21 (stereo not given),1.57% (inactive)
9,Cc1c(C(=O)NCC2CC2)sc(=O)n1Cc1cccc(F)c1,11.5% (inactive)
10,COc1ccccc1CNC(=O)CCCNS(=O)(=O)c1cccc2nsnc12,-0.0929% (inactive)
11,COc1cccc(NC(=O)N(C)C[C@@H]2Oc3ncc(Br)cc3C(=O)N([C@@H](C)CO)C[C@H]2C)c1,-24.9% (inactive)
12,CN(C)CCNC(=O)c1ccc(-c2cn3c(-c4ccc(Oc5ccccc5)cc4)cnc3cn2)cc1,-27.6% (inactive)
13,CCOc1cc(CNCc2ccccn2)ccc1OCC(=O)NC(C)(C)C,-58.7% (active)
14,CC(=O)Nc1sc2c(c1C(c1cccc(F)c1)N1CCN(CCO)CC1)CCCC2 (stereo not given),-60.6% (active)
15,COc1ccc(C(=O)N2CCC(C(=O)Nc3cccc(C)c3)CC2)cc1OC,9.36% (inactive)
16,Cc1cccc(NC(=O)/C=C/c2ccc3c(c2)OCO3)n1,-14.5% (inactive)
17,CCc1nc2ccc(C(=O)N3CCN(S(=O)(=O)CC)CC3)cn2c1N(C=O)CCC(C)C,-18.9% (inactive)
18,CCCNC(=O)C1(C)CCN(C(=O)c2ccc(F)cc2Cl)C1 (stereo not given),1.43% (inactive)
19,O=C(CC1NCCc2ccccc21)Nc1cccc(Cl)c1 (stereo not given),-95.5% (active)
20,CC(C)Cc1nc(Nc2ccc(S(=O)(=O)N3CCCC3)cc2)c2nnn(Cc3ccccc3)c2n1,-27.2% (inactive)
21,COc1ccc(C2CC(c3cccc(OC)c3)=NN2c2ccc(S(N)(=O)=O)cc2)cc1 (stereo not given),17.8% (inactive)
22,COC(=O)c1cccc(NC(=O)CN2CCC(NC(=O)c3cc(OC)c(OC)c(OC)c3)CC2)c1,24% (inactive)
23,CCC(=O)Nc1sc(C(=O)Nc2ccccc2)c(C)c1C(=O)OC,31.4% (inactive)

row,SMILES,"max response, negative = inhibition"
1,O=C(/C=C/c1ccc(Cl)c([N+](=O)[O-])c1)c1ccc(O)cc1,-79.6% (active)
2,Cc1c(NC(=O)c2cc(-c3ccc(Br)cc3)on2)c(=O)n(-c2ccccc2)n1C,-15% (inactive)
3,CCc1nc2c(OCCOc3ccccc3)cccn2c1N(C)C(=O)c1cccs1,-19.8% (inactive)
4,CSCc1nnc(NC(=O)c2ccc(S(=O)(=O)N3CCCCC3C)cc2)o1 (stereo not given),-20% (inactive)
5,O=C(NC1CCN(Cc2ccccc2)CC1)c1cc(Br)c(Br)[nH]1,-86.7% (active)
6,CC(C)(C)N(CC#CCC(O)(c1ccccc1)C1CCCC1)CCO (stereo not given),11.7% (inactive)
7,CNC(=S)Nc1ccc([N+](=O)[O-])cc1,-17.8% (inactive)
8,Cc1ccc(NC(=S)N(CCN(C)C)Cc2cccs2)cc1C,-25.3% (inactive)
9,O=C(O)c1ccc([N+](=O)[O-])cc1Sc1ccsc1,-56.7% (active)
10,COC(=O)c1ccc2nc(-c3cccc(Br)c3)c(Cc3ccccc3C(F)(F)F)n2c1,0% (inactive)
11,CC(C)(C)C(=O)c1c(N)[nH]c(C(=O)c2ccccc2)c1-c1ccc(F)cc1,4.8% (inactive)
12,O=C(N1CCOCC1)N1CCOCC1,-50.3% (active)
13,COc1ccc(NC(=O)N(C)C[C@@H]2OCc3cn(nn3)CCCC(=O)N([C@H](C)CO)C[C@H]2C)c(OC)c1,-1.72% (inactive)
14,CCOC(=O)c1ccc2[nH]c(C)c(CN3CCN(C)CC3)c(=O)c2c1,0% (inactive)
15,CC1(C)CC(=O)C=C(c2ccc(COC(=O)c3cc(F)cc(F)c3)cc2)C1=O,-13.6% (inactive)
16,Cc1ccc(OCCCC(=O)N2CCOCC2)c(C)c1,4.43% (inactive)
17,O=C(NC(=O)c1ccccc1)Nc1ccccc1O,-13.1% (inactive)
18,CSc1ncccc1C(=O)NCC(c1ccco1)N1CCCCC1 (stereo not given),9.6% (inactive)
19,CCOC(=O)C1CCCCN1Cc1ccc(OC)c(OC)c1OC (stereo not given),-50.5% (active)
20,CN(Cc1cn(Cc2ccc(C(F)(F)F)cc2)nn1)C1CN(Cc2cn(Cc3ccc(C(F)(F)F)cc3)nn2)S(=O)(=O)C1 (stereo not given),0% (inactive)
21,CCN(CC)C(=O)CC(c1ccc2c(c1)OCO2)c1c(OC)cc(OC)c2c(-c3ccccc3)cc(=O)oc12 (stereo not given),0.75% (inactive)
22,Clc1ccc(CN2CCCCCC2)cc1Cl,-62.3% (active)
23,N#C/C(=C(/O)Cc1cccc2ccccc12)c1nc2ccccc2s1,-26.8% (inactive)

row,SMILES,"max response, negative = inhibition"
1,COc1cc(C)c(S(=O)(=O)N2CCOCC2)c(C)c1C,0.216% (inactive)
2,COC(=O)N(C)C[C@@H]1OCc2cnnn2CCCC(=O)N([C@@H](C)CO)C[C@@H]1C,-14.7% (inactive)
3,NC(=O)CSc1nnc(NC(=O)c2ccc(Br)o2)s1,4.15% (inactive)
4,COc1ccc2cc1Oc1ccc(cc1)C[C@H]1c3cc(c(OC)cc3CCN1C)Oc1c(O)c(OC)cc3c1[C@H](C2)N(C)CC3,-18.7% (inactive)
5,COc1ccccc1N1CCN(c2ccc([N+](=O)[O-])nc2)CC1,5.81% (inactive)
6,COc1ccc(C(CNC(=O)c2cc(S(=O)(=O)Nc3cccc(C)c3)ccc2C)N2CCCC2)cc1 (stereo not given),-25.7% (inactive)
7,CCOc1ccc(Br)cc1CSC(=N)N,-4.48% (inactive)
8,Nc1nc2c(ncn2[C@@H]2O[C@H](CNCc3ccc(OCCCN4CCOCC4)cc3)[C@@H](O)[C@H]2O)c(=O)[nH]1,-3.82% (inactive)
9,CCCNC(=O)C1(C)CCN(Cc2csc(-c3ccc(Cl)cc3)n2)C1 (stereo not given),-103% (active)
10,O=C(CCc1ccc(O)cc1)NN=Cc1cc(Br)ccc1O,-3.37% (inactive)
11,c1ccc2cc(OCCN3CCCC3)ccc2c1,-61.2% (active)
12,CC1(C(=O)Nc2ccc3c(c2)OCCO3)CN(S(C)(=O)=O)CC(=O)N1Cc1cccc(F)c1 (stereo not given),3.16% (inactive)
13,COc1ccc(-n2nnc3c(=O)n(CC(=O)N4CCC(Cc5ccccc5)CC4)cnc32)cc1,-29.9% (inactive)
14,COc1ccccc1-c1cc2nc(NCc3cccc(Cl)c3)ccn2n1,7.72% (inactive)
15,COc1ccc(-c2coc3c(C(=O)NC(C)C)cccc23)c(C)c1,71.6% (inactive)
16,Cc1cc(C)n(-c2c(F)c(F)c(COC(=O)c3ccccc3)c(F)c2F)n1,-2% (inactive)
17,Cn1c(=O)n(C)c2cc(S(=O)(=O)N3CCCc4ccccc43)ccc21,5.19% (inactive)
18,Clc1cccc(-c2nc3nc4ccccc4nc3n2Cc2ccco2)c1,-72.7% (active)
19,Cc1ccc(-c2nc(CS(=O)CC(=O)NC3CCCC3)c(C)o2)cc1 (stereo not given),12.9% (inactive)
20,COc1ccc(C(CNC(=O)COc2ccccc2OC)N2CCCCC2)cc1 (stereo not given),-53.8% (active)
21,COc1ccc(-c2nc(CS(=O)CC(=O)NCc3cccnc3)c(C)o2)cc1OC (stereo not given),-53.3% (active)
22,O=C(CCN1CCCCC1)Nc1ccc(F)c(F)c1,15.9% (inactive)
23,CN(Cc1ccccc1)Cc1ccccc1F,-76.7% (active)

row,SMILES,"max response, negative = inhibition"
1,COc1ccc(-c2cnc3c(c2)C(=O)N([C@H](C)CO)C[C@@H](C)[C@H](CN(C)Cc2ccccc2)O3)cc1,14.3% (inactive)
2,CC(Sc1nnc(-c2cccs2)n1C1CC1)C(=O)NCC1CCCO1 (stereo not given),15.9% (inactive)
3,Cc1ccc(S(=O)(=O)C(C#N)c2nc3ccccc3nc2N2CCCC2)cc1C (stereo not given),17.6% (inactive)
4,O=c1[nH]c(CSc2ncc(-c3ccc(F)cc3)n2Cc2ccco2)nc2ccccc12,11.8% (inactive)
5,O=C(NC1CCCCC1)C(c1cc2ccccc2o1)n1c(=O)c(-c2ccco2)nc2ccccc21 (stereo not given),-5.65% (inactive)
6,CN(C)C(=O)c1cccc(-c2cnc3sc(NCc4ccc5c(c4)OCO5)nn23)c1,59.7% (inactive)
7,CCC(C)NCCOCCOc1ccc(Br)cc1C (stereo not given),-71.5% (active)
8,COC(=O)c1c(NC(=O)c2c(Cl)cnn2C)sc(C)c1C,11.6% (inactive)
9,CCOC(=O)[C@]12CCCC=C1N(CCC1=CCCCC1)C(=O)[C@H](CC(=O)N1CCOCC1)C2,-20.5% (inactive)
10,O=C(N[C@H]1CC[C@H](CC(=O)N2CCCCC2)O[C@@H]1CO)c1cccc(F)c1,1.98% (inactive)
11,COc1ccc(/C=N/NC(=O)c2ccc3c(c2)OCCO3)c(OC)c1,-64.3% (active)
12,CCc1ccccc1NC(=O)CN1CCN(C(=O)c2cc(C3CC3)nn2-c2ccccc2)CC1,13.7% (inactive)
13,Cc1ccc(CN2CCN(Cc3ccc4ncccc4c3)CC2CCO)cc1 (stereo not given),-16% (inactive)
14,O=C(Nc1ccccc1)Oc1cccc2cccnc12,-27.7% (inactive)
15,COC(=O)[C@@]12C[C@@H](CC(=O)N3CCC(c4ccccc4)CC3)C(=O)N(Cc3ccccc3)C1=CCC(C)(C)C2,15.3% (inactive)
16,COc1ccc(/C=N/N=C/c2c[nH]c(=O)c(C#N)c2Nc2ccccc2)cc1,23.9% (inactive)
17,COc1ccccc1C(=O)NC(CCSC)C(=O)N1CCN(C/C=C/c2ccccc2)CC1 (stereo not given),-14% (inactive)
18,CCN(CCN(C)C)C(=O)c1ccc2nc(C)c(N(C)C(=O)CCc3ccccc3)n2c1,14.8% (inactive)
19,CSc1ccc(CN2CCC2(C)C(=O)NCc2ccccc2Br)cc1 (stereo not given),33.4% (inactive)
20,CCN1C(=S)N[C@@H](CCc2ccccc2)[C@H](C(=O)OC)[C@H]1C,-63% (active)
21,COc1ccc2nc(-c3ccccn3)ccc2c1,-12.3% (inactive)
